# Reference: PMC7862700, “An all-to-all approach to the identification of sequence-specific readers for epigenetic DNA modifications on cytosine”
# What was measured:
# Experiment in all cases: DAPPL (digital affinity profiling via proximity ligation, sequencing); 10 mM Tris-HCl pH 7.5, 50 mM NaCl, 1 mM DTT, 4% glycerol, room temperature, 30 min; GST-TFs on glutathione beads, 16-mer random dsDNA library, 0.1% formaldehyde crosslink after washing; high values mean tight binding
# FEV = biological target: T1, FEV (Homo sapiens, UniProt Q99581 1-238); details: protein: recombinant; tags: N-terminal GST; dsDNA, one strand shown
# T1 sequence: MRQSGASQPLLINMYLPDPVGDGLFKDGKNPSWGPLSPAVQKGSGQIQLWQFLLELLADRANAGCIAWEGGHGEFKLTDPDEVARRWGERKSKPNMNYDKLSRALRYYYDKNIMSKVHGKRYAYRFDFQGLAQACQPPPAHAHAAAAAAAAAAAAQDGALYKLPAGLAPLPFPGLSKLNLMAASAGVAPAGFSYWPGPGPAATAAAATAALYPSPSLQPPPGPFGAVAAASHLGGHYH
# Summary of the method: (§1)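 Human transcription factors were made in yeast as GST fusions, captured on glutathione beads and barcoded with DNA. With a tag-only sample included, the pool was incubated with 200 nmole of a random double-stranded 16-mer DNA library in Tris/NaCl/DTT/glycerol buffer at room temperature for 30 min, then crosslinked with 0.1% formaldehyde after washing, ligated by proximity, amplified and sequenced. For binding signal, each hexamer's read frequency for a factor is divided by its frequency for the tag-only sample.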
# ETV5 = ETV5 (Homo sapiens, UniProt P41161 1-510); details: protein: recombinant; tags: N-terminal GST; dsDNA, one strand shown
# Summary of the method: as §1
# HSF1 = HSF1 (Homo sapiens, UniProt Q00613 1-529); details: protein: recombinant; tags: N-terminal GST; chain copies: 3; dsDNA, one strand shown
# Summary of the method: as §1
# SPIC = biological target: T2, SPIC (Homo sapiens, UniProt Q8N5J4 1-248); details: protein: recombinant; tags: N-terminal GST; dsDNA, one strand shown
# T2 sequence: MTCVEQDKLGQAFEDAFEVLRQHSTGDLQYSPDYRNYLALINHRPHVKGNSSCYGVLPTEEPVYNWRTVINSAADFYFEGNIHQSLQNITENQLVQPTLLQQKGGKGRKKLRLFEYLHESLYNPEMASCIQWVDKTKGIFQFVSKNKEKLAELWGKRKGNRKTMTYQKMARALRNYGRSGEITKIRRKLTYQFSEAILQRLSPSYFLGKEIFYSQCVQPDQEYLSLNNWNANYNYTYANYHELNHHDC
# Summary of the method: as §1
# ELF4 = ELF4 (Homo sapiens, UniProt Q99607 1-663); details: protein: recombinant; tags: N-terminal GST; dsDNA, one strand shown
# Summary of the method: as §1
# ELK4 = biological target: T3, ELK4 (Homo sapiens, UniProt P28324-2 1-405); details: protein: recombinant; tags: N-terminal GST; dsDNA, one strand shown
# T3 sequence: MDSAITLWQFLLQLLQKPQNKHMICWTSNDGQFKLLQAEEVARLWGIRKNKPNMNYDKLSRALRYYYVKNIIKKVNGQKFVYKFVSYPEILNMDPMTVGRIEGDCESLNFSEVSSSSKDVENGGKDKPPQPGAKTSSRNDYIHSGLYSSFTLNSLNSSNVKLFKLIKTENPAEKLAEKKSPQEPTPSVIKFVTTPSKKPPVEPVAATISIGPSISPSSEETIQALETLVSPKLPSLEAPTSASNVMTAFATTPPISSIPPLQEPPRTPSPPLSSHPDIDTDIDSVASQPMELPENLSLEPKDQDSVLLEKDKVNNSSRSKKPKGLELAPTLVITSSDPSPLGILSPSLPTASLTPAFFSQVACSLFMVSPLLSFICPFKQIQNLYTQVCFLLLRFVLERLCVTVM
# Summary of the method: as §1
# ETV2 = biological target: T4, ETV2 (Homo sapiens, UniProt O00321 1-342); details: protein: recombinant; tags: N-terminal GST; dsDNA, one strand shown
# T4 sequence: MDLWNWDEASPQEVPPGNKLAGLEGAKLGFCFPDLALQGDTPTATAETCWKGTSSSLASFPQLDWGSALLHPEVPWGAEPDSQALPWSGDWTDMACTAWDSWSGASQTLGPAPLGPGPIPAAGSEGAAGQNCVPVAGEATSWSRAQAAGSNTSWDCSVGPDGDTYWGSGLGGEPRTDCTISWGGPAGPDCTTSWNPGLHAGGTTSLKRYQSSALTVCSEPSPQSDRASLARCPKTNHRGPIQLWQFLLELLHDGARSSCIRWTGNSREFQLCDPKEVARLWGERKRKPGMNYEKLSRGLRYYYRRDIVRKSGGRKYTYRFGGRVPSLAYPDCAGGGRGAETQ
# Summary of the method: as §1
# ELF3 = biological target: T5, ELF3 (Homo sapiens, UniProt P78545 1-371); details: protein: recombinant; tags: N-terminal GST; dsDNA, one strand shown
# T5 sequence: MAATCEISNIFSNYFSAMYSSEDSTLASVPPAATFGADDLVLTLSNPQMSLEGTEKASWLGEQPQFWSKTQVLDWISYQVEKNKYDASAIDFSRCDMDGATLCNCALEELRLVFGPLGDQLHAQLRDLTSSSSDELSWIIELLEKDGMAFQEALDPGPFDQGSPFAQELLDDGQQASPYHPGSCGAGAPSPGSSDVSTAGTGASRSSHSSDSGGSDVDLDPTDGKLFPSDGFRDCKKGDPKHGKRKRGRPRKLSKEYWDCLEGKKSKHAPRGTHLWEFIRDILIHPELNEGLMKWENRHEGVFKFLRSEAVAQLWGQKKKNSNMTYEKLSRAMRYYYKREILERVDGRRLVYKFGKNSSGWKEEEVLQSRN
# Summary of the method: as §1
# CRX = CRX (Homo sapiens, UniProt O43186 1-299); details: protein: recombinant; tags: N-terminal GST; dsDNA, one strand shown
# Summary of the method: as §1
# ETV1 = ETV1 (Homo sapiens, UniProt P50549 1-477); details: protein: recombinant; tags: N-terminal GST; dsDNA, one strand shown
# Summary of the method: as §1
# ERF = biological target: T6, ERF (Homo sapiens, UniProt P50548 1-548); details: protein: recombinant; tags: N-terminal GST; dsDNA, one strand shown
# T6 sequence: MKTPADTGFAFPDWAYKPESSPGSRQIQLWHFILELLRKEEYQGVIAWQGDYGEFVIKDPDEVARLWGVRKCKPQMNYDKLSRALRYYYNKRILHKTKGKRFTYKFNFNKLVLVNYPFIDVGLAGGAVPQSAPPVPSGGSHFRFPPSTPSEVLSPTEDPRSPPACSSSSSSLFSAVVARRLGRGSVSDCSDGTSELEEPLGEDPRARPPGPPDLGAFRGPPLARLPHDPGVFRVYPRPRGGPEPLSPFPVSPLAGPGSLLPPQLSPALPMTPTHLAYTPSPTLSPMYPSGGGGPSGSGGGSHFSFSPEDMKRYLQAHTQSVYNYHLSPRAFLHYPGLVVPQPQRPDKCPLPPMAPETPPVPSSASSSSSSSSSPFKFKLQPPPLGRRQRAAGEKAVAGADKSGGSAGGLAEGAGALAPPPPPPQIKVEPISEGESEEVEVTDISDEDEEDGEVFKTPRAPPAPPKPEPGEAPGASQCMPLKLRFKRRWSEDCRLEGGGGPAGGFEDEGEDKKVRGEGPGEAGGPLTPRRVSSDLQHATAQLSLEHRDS
# Summary of the method: as §1
# ETV3L = biological target: T7, ETV3L (Homo sapiens, UniProt Q6ZN32 1-361); details: protein: recombinant; tags: N-terminal GST; dsDNA, one strand shown
# T7 sequence: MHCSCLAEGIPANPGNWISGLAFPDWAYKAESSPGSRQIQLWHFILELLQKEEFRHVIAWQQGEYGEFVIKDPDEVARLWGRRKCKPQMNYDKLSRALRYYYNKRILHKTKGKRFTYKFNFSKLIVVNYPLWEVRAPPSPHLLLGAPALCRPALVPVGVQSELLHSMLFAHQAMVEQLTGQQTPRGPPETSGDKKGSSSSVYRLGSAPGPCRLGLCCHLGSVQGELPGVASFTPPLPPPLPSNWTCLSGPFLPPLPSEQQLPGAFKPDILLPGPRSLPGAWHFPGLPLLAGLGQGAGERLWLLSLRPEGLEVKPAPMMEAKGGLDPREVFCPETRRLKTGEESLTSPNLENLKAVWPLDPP
# Summary of the method: as §1
# ETS2 = biological target: T8, ETS2 (Homo sapiens, UniProt P15036 1-469); details: protein: recombinant; tags: N-terminal GST; dsDNA, one strand shown
# T8 sequence: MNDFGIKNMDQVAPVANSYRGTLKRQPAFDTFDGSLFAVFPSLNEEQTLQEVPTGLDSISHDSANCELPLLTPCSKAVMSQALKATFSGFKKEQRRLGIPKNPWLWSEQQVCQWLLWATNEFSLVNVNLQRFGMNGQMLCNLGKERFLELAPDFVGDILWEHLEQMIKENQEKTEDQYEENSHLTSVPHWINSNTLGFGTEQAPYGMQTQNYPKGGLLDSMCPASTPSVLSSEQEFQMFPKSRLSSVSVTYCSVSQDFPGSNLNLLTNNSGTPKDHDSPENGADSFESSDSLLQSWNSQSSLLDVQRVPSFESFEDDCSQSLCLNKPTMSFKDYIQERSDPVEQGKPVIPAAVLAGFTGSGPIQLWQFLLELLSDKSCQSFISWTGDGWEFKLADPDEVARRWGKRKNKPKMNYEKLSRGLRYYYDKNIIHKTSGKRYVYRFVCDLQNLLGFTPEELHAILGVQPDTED
# Summary of the method: as §1
# SPDEF = biological target: T9, SPDEF (Homo sapiens, UniProt O95238 1-335); details: protein: recombinant; tags: N-terminal GST; dsDNA, one strand shown
# T9 sequence: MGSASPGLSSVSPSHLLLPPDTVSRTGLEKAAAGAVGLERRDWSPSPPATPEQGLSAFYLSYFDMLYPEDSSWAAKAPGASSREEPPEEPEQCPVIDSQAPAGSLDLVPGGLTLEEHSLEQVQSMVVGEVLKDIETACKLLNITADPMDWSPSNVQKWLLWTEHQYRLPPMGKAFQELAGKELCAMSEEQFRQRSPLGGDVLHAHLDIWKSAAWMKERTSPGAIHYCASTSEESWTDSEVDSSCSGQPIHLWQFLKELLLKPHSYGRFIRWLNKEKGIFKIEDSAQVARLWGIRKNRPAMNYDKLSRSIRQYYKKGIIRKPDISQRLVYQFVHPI
# Summary of the method: as §1
# ETV7 = biological target: T10, ETV7 (Homo sapiens, UniProt Q9Y603 1-341); details: protein: recombinant; tags: N-terminal GST; dsDNA, one strand shown
# T10 sequence: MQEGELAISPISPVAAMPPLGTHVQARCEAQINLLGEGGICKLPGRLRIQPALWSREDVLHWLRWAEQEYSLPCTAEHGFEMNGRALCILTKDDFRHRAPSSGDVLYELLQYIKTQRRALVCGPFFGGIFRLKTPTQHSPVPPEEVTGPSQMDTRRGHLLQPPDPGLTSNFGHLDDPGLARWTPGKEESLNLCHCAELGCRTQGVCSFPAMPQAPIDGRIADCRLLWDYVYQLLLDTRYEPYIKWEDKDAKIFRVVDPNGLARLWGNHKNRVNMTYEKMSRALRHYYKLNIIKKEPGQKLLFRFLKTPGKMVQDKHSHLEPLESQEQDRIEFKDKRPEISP
# Summary of the method: as §1
# ELF5 = biological target: T11, ELF5 (Homo sapiens, UniProt Q9UKW6-2 1-255); details: protein: recombinant; tags: N-terminal GST; dsDNA, one strand shown
# T11 sequence: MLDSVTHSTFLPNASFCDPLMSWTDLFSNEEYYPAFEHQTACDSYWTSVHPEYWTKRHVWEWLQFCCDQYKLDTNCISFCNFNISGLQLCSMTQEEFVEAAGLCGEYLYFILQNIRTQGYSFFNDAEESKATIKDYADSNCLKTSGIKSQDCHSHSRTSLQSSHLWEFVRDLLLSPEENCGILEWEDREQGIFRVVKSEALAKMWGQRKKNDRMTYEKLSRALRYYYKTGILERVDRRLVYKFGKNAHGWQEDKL
# Summary of the method: as §1
# ETV3 = biological target: T12, ETV3 (Homo sapiens, UniProt P41162-2 1-143); details: protein: recombinant; tags: N-terminal GST; dsDNA, one strand shown
# T12 sequence: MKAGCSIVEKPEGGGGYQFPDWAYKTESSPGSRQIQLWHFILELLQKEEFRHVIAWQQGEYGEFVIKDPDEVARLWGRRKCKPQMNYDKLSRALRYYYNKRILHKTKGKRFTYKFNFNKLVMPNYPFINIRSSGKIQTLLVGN
# Summary of the method: as §1
# ETV6 = ETV6 (Homo sapiens, UniProt P41212 1-452); details: protein: recombinant; tags: N-terminal GST; dsDNA, one strand shown
# Summary of the method: as §1
# Chain of ELF4 (Q99607 whole entry): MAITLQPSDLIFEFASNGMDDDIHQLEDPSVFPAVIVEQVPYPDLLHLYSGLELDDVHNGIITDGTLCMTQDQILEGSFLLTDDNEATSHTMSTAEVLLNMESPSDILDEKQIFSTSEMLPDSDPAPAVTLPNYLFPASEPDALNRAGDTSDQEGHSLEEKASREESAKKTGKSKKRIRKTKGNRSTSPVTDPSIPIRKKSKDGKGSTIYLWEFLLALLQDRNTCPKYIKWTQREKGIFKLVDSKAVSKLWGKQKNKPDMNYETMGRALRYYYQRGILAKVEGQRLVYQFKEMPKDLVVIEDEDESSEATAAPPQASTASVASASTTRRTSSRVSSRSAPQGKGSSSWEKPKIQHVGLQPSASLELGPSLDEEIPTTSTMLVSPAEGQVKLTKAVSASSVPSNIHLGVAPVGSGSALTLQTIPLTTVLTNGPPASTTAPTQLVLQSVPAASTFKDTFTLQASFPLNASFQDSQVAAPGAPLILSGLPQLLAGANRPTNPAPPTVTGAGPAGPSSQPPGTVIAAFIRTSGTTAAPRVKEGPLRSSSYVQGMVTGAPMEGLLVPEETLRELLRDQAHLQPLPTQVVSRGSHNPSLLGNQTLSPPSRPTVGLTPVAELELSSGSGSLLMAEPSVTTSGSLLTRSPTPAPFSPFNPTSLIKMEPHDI
# Chain of ETV6 (P41212 whole entry): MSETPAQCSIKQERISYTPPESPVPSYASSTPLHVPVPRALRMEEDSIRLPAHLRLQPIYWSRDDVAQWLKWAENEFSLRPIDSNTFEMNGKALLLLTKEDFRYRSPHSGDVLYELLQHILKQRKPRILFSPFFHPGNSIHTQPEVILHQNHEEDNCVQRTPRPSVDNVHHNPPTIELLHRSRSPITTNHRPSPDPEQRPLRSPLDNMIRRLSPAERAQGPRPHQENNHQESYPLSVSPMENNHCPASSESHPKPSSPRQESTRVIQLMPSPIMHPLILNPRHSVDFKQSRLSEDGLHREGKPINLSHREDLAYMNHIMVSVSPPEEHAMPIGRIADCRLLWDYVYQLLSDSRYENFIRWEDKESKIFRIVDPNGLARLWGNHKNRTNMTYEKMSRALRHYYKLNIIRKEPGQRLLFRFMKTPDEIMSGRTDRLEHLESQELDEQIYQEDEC
# Chain of ETV5 (P41161 whole entry): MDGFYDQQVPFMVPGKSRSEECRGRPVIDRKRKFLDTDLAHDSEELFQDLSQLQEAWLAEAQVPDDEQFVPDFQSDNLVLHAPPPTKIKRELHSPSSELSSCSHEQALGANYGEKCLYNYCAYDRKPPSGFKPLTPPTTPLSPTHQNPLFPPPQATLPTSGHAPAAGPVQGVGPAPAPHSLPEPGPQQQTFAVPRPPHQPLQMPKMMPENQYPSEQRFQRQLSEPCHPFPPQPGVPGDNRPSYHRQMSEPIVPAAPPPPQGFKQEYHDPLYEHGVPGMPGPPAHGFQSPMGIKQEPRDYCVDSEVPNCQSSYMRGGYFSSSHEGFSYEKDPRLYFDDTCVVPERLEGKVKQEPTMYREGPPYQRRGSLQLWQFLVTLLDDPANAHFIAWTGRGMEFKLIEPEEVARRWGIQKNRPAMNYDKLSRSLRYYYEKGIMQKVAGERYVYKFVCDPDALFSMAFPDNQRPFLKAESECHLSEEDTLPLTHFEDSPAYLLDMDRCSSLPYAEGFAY
# Chain of CRX (O43186 whole entry): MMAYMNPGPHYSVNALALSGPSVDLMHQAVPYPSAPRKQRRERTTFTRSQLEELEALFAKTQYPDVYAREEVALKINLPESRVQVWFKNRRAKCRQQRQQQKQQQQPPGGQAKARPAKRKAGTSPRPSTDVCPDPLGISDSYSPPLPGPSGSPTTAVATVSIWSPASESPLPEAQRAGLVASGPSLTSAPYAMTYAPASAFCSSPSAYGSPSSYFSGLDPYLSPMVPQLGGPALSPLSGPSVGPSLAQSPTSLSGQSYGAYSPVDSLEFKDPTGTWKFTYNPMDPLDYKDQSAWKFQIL
# Chain of HSF1 (Q00613 whole entry): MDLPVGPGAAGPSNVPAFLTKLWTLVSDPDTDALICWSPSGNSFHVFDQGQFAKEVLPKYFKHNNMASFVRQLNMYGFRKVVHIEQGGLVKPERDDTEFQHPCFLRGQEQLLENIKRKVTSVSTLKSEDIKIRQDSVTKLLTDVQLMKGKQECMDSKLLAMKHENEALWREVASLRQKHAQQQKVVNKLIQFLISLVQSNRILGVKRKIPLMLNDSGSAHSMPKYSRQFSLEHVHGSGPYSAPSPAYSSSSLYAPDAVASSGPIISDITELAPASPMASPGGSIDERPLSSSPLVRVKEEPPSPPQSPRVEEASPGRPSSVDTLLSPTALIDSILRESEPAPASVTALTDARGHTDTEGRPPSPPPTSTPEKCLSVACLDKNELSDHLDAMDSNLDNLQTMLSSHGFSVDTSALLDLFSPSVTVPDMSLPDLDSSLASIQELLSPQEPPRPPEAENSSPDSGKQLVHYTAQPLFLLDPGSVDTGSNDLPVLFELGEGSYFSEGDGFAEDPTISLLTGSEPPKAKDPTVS
# Chain of ETV1 (P50549 whole entry): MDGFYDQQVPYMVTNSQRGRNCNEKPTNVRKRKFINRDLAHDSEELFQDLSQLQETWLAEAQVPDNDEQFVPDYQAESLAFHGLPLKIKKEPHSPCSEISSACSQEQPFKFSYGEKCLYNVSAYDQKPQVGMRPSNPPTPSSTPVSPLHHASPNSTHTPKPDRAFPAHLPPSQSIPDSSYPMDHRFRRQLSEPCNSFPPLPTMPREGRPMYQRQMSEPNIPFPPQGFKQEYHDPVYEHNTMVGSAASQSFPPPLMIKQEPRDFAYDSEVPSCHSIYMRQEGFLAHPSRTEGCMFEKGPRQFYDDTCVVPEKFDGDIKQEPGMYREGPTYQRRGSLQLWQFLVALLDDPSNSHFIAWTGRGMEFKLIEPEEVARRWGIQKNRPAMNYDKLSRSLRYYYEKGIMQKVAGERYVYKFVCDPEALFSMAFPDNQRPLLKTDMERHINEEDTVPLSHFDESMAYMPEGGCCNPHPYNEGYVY
sequence,measurement,setting,value
TACTCC,binding signal,FEV,"1.25 fold enrichment (6-mer frequency, TF over GST control)"
same,binding signal,ETV5,"1.27 fold enrichment (6-mer frequency, TF over GST control)"
same,binding signal,HSF1,"1.18 fold enrichment (6-mer frequency, TF over GST control)"
same,binding signal,SPIC,"1.23 fold enrichment (6-mer frequency, TF over GST control)"
same,binding signal,ELF4,"1.26 fold enrichment (6-mer frequency, TF over GST control)"
same,binding signal,ELK4,"1.19 fold enrichment (6-mer frequency, TF over GST control)"
same,binding signal,ETV2,"1.25 fold enrichment (6-mer frequency, TF over GST control)"
same,binding signal,ELF3,"1.11 fold enrichment (6-mer frequency, TF over GST control)"
same,binding signal,CRX,"1.26 fold enrichment (6-mer frequency, TF over GST control)"
same,binding signal,ETV1,"1.24 fold enrichment (6-mer frequency, TF over GST control)"
same,binding signal,ERF,"1.34 fold enrichment (6-mer frequency, TF over GST control)"
same,binding signal,ETV3L,"1.26 fold enrichment (6-mer frequency, TF over GST control)"
same,binding signal,ETS2,"1.37 fold enrichment (6-mer frequency, TF over GST control)"
same,binding signal,SPDEF,"1.29 fold enrichment (6-mer frequency, TF over GST control)"
same,binding signal,ETV7,"1.21 fold enrichment (6-mer frequency, TF over GST control)"
same,binding signal,ELF5,"1.15 fold enrichment (6-mer frequency, TF over GST control)"
same,binding signal,ETV3,"1.33 fold enrichment (6-mer frequency, TF over GST control)"
same,binding signal,ETV6,"1.23 fold enrichment (6-mer frequency, TF over GST control)"
